Results reported in paper PMC5540273 (PLoS ONE, 2017).

tested on: TYK2(JH1domain-catalytic); settings: concentration: 1 μM,replicates: in singlicate; n = 1
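Note: KINOMEscan kinase panel screen.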

Point of comparison: `CC(C)S(=O)(=O)N1CCN(Cc2ccc3c(c2)nc(NC(=O)c2ccsc2)n3C[C@H](O)c2ccccc2)CC1` [GW635815], “%Inh” value 66%. Against it:
- CCn1c(-c2nonc2N)nc2cncc(CNC3CCNCC3)c21.Cl [SB-747651] — lower, 31%
- COc1cc2ncn(-c3cc(OCC4CCCCC4)c(C(N)=O)s3)c2cc1OC [GSK204559] — lower, 12%
- NC(=O)c1ccc(-c2cc3ncnc(SCC(=O)O)c3s2)cc1 — lower, 2%
- COc1ccc(Nc2nccc(N3CCC(NC(=O)c4cccc(C#N)c4)C3)n2)cc1 (centres unmarked) [GSK1379730] — lower, 44%
- CCOC(=O)N1CCC(n2cnc(-c3ccc(F)cc3)c2-c2ccnc(N)n2)CC1 [SB-219952] — lower, 48%
- CCN1CCN(CCCC(=O)Nc2n[nH]c3nc(-c4ccc(O)cc4)c(Br)cc23)CC1 [SB-731579] — lower, 52%
- CC(=O)c1c(-c2ccncc2)[nH]c(-c2ccncc2)c1C [GW493036] — lower, 42%
- O=c1[nH]cc(-c2ccc(O)cc2)c2sc(-c3ccncc3)cc12 [GSK1033723] — lower, 0%
- C[C@@H]1CCN(C(=O)N2CCCC2)C[C@@H]1N(C)c1ncnc2[nH]ccc12 — higher, 100%
- CCn1c(-c2nonc2N)nc2cncc(Br)c21 [SB-738004] — lower, 58%
- Cc1n[nH]c2cc(Nc3ccnc(Nc4cccc(CN5CCOCC5)c4)n3)ccc12 [GW682569] — higher, 95.9%
- O=C(NOCC1CC1)c1cc(Br)c(F)c(F)c1Nc1ccc(I)cc1Cl — lower, 0%
- Cn1cc(-c2cccc3c(N)c(C(N)=O)nnc23)cn1 — lower, 19%
